# High-throughput results: PubChem BioAssay, National Center for Advancing Translational Sciences (NCATS)
# Compounds with a hit are over-represented: about 0.44% of the library has one in this group of screens.
# p53 reactivation: qHTS assay for re-activators of p53 using a Luc reporter; H1299 p53-A138V BP100-luciferase reporter, luminescence, 24 h; Potency, µM (highest dose often 92.2 µM), for the others: top-dose activity change, positive = activation, usual class: activators; 320,000 compounds, 0.063% hits; further: potency means the concentration at half of the fitted maximal effect; % of control where 0% means no effect; nearly all actives have a fitted effect of over 45% in size
#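 p53-null H1299 cells stably carrying temperature-sensitive p53-A138V and a BP100-luciferase reporter were pinned with compounds (4-point, 1:5 series) and held 24 hrs at 37 deg C. Luminescence was read 10 min after detection reagent.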
# Giardia killer: Small Molecules that selectively kill Giardia lamblia: qHTS. 340,000 compounds, 0.15% hits. activity change, % at 7.66 µM, hits read low. Giardia lamblia trophozoite viability; in the data active means activity change below about -80%; inconclusive means between about -30% and that limit;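 further: parasites exposed to compound for two days anaerobically before the ATP read; on the % scale 0 is the no-effect control and ±100 the full control effect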
#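 Killing of trophozoites was scored by loss of ATP luminescence after a 48 hrs anaerobic exposure to compounds at 37 deg C, using 100 cells per well.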
# PI4K2A inh: qHTS for small molecular inhibitors of PI4K2A. purified PI4K2A, ADP-Glo luminescence, 1 h; hits give low values. activity change, negative = inhibition, % at 76.9 µM. 420,000 compounds, 0.13% hits; in the data active means activity change below about -50%; inconclusive means mostly about -30% to -49%;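 further: -100% = wells without enzyme as full effect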
# Target sequence (Q9BTU6 whole entry, looked up): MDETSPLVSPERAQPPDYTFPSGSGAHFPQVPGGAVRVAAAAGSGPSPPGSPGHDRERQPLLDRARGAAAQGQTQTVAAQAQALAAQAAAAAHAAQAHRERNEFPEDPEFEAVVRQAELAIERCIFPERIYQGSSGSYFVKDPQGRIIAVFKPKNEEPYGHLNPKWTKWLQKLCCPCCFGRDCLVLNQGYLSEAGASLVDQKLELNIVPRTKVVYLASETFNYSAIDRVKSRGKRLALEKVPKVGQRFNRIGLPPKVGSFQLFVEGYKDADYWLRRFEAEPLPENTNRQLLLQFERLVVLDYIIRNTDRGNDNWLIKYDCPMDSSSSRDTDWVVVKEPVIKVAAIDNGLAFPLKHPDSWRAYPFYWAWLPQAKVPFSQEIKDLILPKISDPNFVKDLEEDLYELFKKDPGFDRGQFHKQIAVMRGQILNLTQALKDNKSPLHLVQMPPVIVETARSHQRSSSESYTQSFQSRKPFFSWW
#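 ADP-Glo luminescence measured ADP generated by PI4K2A enzyme (4 ug/mL before mixing) with 1.2 mM PI substrate (pre-mix) and 300 microM ATP (pre-mix). Tris pH7.5 buffer with MgCl2, Triton X-100; 1 h reaction at ambient temperature.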
# B2AR arrestin: qHTS assay of beta-arrestin-biased ligands of beta2-adrenergic receptor. beta-arrestin recruitment to beta2AR, cell-based reporter. Potency, µM (series often up to 46.1 µM), inactives show at the highest dose activation, actives largely listed as activators. 330,000 compounds, 0.02% hits. AID 492947, 2010;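 further: potency means the concentration at half of the fitted maximal effect; 0% = DMSO controls and full agonism = EC100 isoproterenol or metaproterenol; nearly all actives have a fitted effect of over 65% in size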
# Epigenetic reg: Quantitative High-Throughput Screen for Regulators of Epigenetic Control; murine LDR cells, GFP reporter derepression, 30 h; 280,000 compounds, 0.2% hits; AID 1865, 2009; Potency, µM (series often up to 53.9 µM), without a hit: at the top dose GFP activation, actives largely listed as activators; further: potency means the concentration at half of the fitted maximal effect; % of control where 0% means no effect; nearly all actives have a fitted effect of over 60% in size
#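 Murine LDR cells carrying a silenced, genomically integrated CMV-driven GFP reporter were exposed to compound for 30 hours at 37 C. After PBS washes, GFP-positive cells (20–120 um objects) were counted by laser-scanning microplate cytometry.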
# Pin1 inhibitor: qHTS Assay to Find Inhibitors of Pin1 | Peptidyl-prolyl cis-trans isomerase NIMA-interacting 1 (Homo sapiens), Q13526 | Pin1 FP peptide displacement, HiFluor488, 10 min | Potency, µM (titrated, usually from 115 µM), for the others: at the highest dose activity, negative = inhibition, hits mostly inhibitors | AID 504891, 2011 | 390,000 compounds, 0.009% hits; active means well fitted inhibition curve with a large enough effect in the polarisation, with a control signal flat, not every such curve was filed as active; inconclusive means small, poorly fitted or top-dose-only effect, or effect the other way, or a change in a side signal; inactive means no such curve, though single readings can be large or run the other way; the % refers to the polarisation; further: potency means the concentration at half of the fitted maximal effect; on the % scale 0 is the no-effect control and ±100 the full control effect
# Target sequence (Q13526 whole entry, looked up): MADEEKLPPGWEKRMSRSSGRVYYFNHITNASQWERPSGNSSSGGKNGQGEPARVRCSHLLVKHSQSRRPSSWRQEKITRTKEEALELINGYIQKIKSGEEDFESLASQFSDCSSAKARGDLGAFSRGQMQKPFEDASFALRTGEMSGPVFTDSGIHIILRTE
# Parental c127i: Parental Cell Counter Screen Assay for Epigenetic Modulators: Hit Validation; shares compounds with Epigenetic reg; mouse c127i parental cells, fluorescent cell count, 30 h; Potency, µM, for inactives: at the top dose fluorescent cell count, usual class: activators; 60 compounds, 20% hits
# HCC4017 viab: HCC4017 Cell Viability Secondary Assay for qHTS Assay for Epigenetic Modulators. Potency, µM (series often up to 46.1 µM), for inactives: at the top dose activity change, negative = cytotoxicity, most hits filed as cytotoxic. shares compounds with Epigenetic reg. AID 493071, 2011. HCC4017 NSCLC viability, CellTiter-Glo ATP luminescence, 72 h. 45 compounds, 30% hits
# H358 viab: H358 Cell Viability Secondary Assay for qHTS Assay for Epigenetic Modulators: Round 2 | shares compounds with Epigenetic reg | H358 NSCLC viability, ATP luminescence, 72 h | Potency, µM (doses to about 46.1 µM), for inactives: at the top dose activity change, negative = viability loss, actives largely listed as cytotoxic | 45 compounds, 30% hits | AID 493074, 2011
# Numbers without * were called inactive; ? = inconclusive; . = not tested or not shown; [ ] = remark or other dose. Unless noted, the call rests on the fitted dose curve; in most records, active means well fitted curve in the direction sought with a large enough effect; inconclusive means small, poorly fitted or top-dose-only effect, or another doubt; inactive means no such curve, though single readings can be large; an effect the other way counts as inactive or inconclusive.
SMILES,p53 reactivation,Giardia killer,PI4K2A inh,B2AR arrestin,Epigenetic reg,Pin1 inhibitor,Parental c127i,others
CC(C)(C)c1csc(NC(=O)CCc2ccccc2)n1,32µM*,1,4,0%,.,-5%,.,
CC1(C)Cc2c(C#N)c(N3CCN(C(=O)c4ccccc4Cl)CC3)nc(-c3ccco3)c2CS1,-2%,9,-53*,0%,-1%,?,.,
CCCCOC(=O)Cn1c2ccc(OC)cc2c2nc3ccccc3nc21,-6%,4,2,0%,?,?,?,HCC4017 viab=?;H358 viab=?
O=C1CCCC2=C1C1(CCCOC1)N=C(Nc1nc3ccccc3o1)N2 (stereo not drawn),.,.,.,.,.,0%,.,
O=C(Nc1cccnc1)c1ccc([N+](=O)[O-])s1,?,-87*,4,-2%,.,0%,.,
O=C(N/N=C/c1sc2ccccc2c1O)c1ccccc1,14µM*,-12,-1,0%,0%,?,.,
CC1(C)OC(=O)Nc2ccc(Br)cc21,.,.,-4,.,.,.,.,
COc1ccccc1NS(=O)(=O)c1ccc2c(c1)CCC(=O)N2,.,.,.,.,.,-6%,.,
O=C(Nc1ccccc1N1CCCC1)c1ccc([N+](=O)[O-])o1,-34%,?,-1,0%,.,1%,.,
COCCNC(=S)N/N=C(\C)c1ccccc1O,?,?,1,0%,4.5µM*,5%,4%,HCC4017 viab=?;H358 viab=?
NC(=O)C1CCN(c2nnc(-c3ccc4c(c3)OCCCO4)s2)CC1,.,.,.,.,.,3%,.,
O=C(/C=C/c1ccccc1)c1ccc(O)cc1,.,.,.,.,-1%,.,.,
Cc1ccc(-n2[nH]c(C)c(N=Nc3cccc(-c4cccc(C(=O)O)c4)c3O)c2=O)cc1C,.,.,-8,.,.,.,.,
CS(=O)(=O)c1ccc(-c2cn3ccccc3n2)cc1,.,.,-7,.,.,.,.,
O=C1CCc2cc(S(=O)(=O)Nc3cccc(C(F)(F)F)c3)ccc2N1,.,.,.,.,.,3%,.,
CN(C)c1ccc(-c2nc(NC3CCNCC3)c3ccccc3n2)cc1,.,.,.,.,2.8µM*,.,.,
COc1cc(F)c(S(=O)(=O)N2CCN(S(=O)(=O)c3ccco3)CC2)c(F)c1,.,.,.,.,.,53%,.,
O=C(NN1C(=O)c2ccccc2NC1c1ccc([N+](=O)[O-])o1)c1ccc([N+](=O)[O-])cc1 (stereo not drawn),-3%,?,2,13%,10µM*,-11%,9%,HCC4017 viab=?;H358 viab=?
CCOC(=O)c1c(NC(=O)CC2Nc3cc(C)c(C)cc3NC2=O)sc(C)c1C (stereo not drawn),18%,-12,-4,0%,8.9µM*,?,?,
COc1ccc(-c2cc3nc4n(c(=O)c3s2)CCC4)cc1,18%,?,-12,-1%,-1%,-1%,.,
CCOC(=O)c1c(/N=C/N(C)C)sc(/C=N/Nc2ccccc2)c1-c1ccccc1Cl,12%,10,6,-1%,-1%,?,.,
CC(=O)Nc1sc2c(c1-c1nc3ccccc3s1)CNCC2,.,.,.,.,.,-2%,.,
CCCOCc1ccc(O)c2ncccc12,18%,-3,-19,?,3.5µM*,-7%,.,
O=[N+]([O-])/C(C=Nc1ccccc1O)=C\Nc1ccccc1O,-3%,-20,4,0%,?,-1%,4%,HCC4017 viab=-11%;H358 viab=?
COc1ccc(NC(=O)CSc2nc3c(oc4ccccc43)c(=O)n2Cc2ccco2)cc1Cl,.,-7,1,.,3.5µM*,2%,8%,HCC4017 viab=11µM*;H358 viab=16µM*
SMILES,p53 reactivation,Giardia killer,PI4K2A inh,B2AR arrestin,Epigenetic reg,Pin1 inhibitor,Parental c127i,others
COc1ccc(Nc2nc3c(S(=O)(=O)c4ccccc4)nnn3c3ccc(Cl)cc23)cc1,.,16,1,.,?,9%,4%,
Cc1ccc(C(C)C)c(OCc2ccc(C(=O)N/N=C/c3cccc(O)c3O)cc2)c1,-7%,-25,5,0%,?,-4%,1%,HCC4017 viab=2µM*;H358 viab=0.56µM*
Cc1cccc(C(=O)O/N=C(\N)c2ccccn2)c1,0%,-3,?,0%,.,-3%,.,
O=C(O)CNc1cccc(-c2nn3c(=O)cc(N4CCNCC4)nc3s2)c1,.,.,.,.,.,10%,.,
N=c1n(CC(=O)c2ccc([N+](=O)[O-])cc2)c2ccccc2n1Cc1ccccc1Cl,-4%,22,1,0%,?,7%,7%,HCC4017 viab=13µM*;H358 viab=?
COC(=O)c1ccccc1S(=O)(=O)Nc1cc(=O)c2ccccc2[nH]1,.,.,.,.,.,-1%,.,
COc1ccc(C(=O)/C=C/Sc2nc3ccccc3o2)cc1,-13%,8,-11,3%,?,-7%,10%,HCC4017 viab=7.9µM*;H358 viab=7.9µM*
CCNCc1ccccc1OCc1ccccc1,-4%,3,-7,0%,4%,-4%,.,
CC1CCN(c2ccc(NC(=O)c3ccc([N+](=O)[O-])o3)cc2)CC1,-17%,?,-9,0%,.,-1%,.,
O=c1c2ccccc2nc2sc(NCc3ccc([S+](=O)([O-])c4ccccc4)cc3)nn12,.,.,.,.,.,-2%,.,
Nc1ccc(Oc2ncccn2)cc1,5%,20,-54*,12%,.,-10%,.,
COc1ccc(NC(=O)c2sc3nc(-c4ccc(OC)cc4)cc(C(F)(F)F)c3c2N)cc1,.,22,0,.,7.1µM*,?,4µM*,
Cc1cccc(NC(=O)c2ccc([N+](=O)[O-])o2)c1C,2%,-97*,5,0%,0%,0%,.,
